Experimental data from PubChem BioAssay (NCI).
This is part of a sample that, as a whole, favours compounds with a hit. Of some 83,000 tested, about 20% had one in any assay.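 In brief: 96-well plates, 48 h treatment, single concentration, percent growth endpoint.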 Calls of active or inactive are those of the source. The calls were made as follows: active = growth percent below 10; inactive = the rest.

Tests used:
Test in all cases: NCI-60 one-dose screen, 48 h (100 = growth as untreated, 0 = no growth, -100 = all killed)
Settings in all cases: 10 µM unless noted
[1] = system: NCI-H23 lung
[2] = system: NCI-H226 lung
[3] = system: NCI-H322M lung
[4] = system: HOP-62 NSCLC
[5] = system: NCI-H460 lung
[6] = system: HOP-92 NSCLC
[7] = system: NCI-H522 lung
[8] = system: A549/ATCC NSCLC
[9] = system: 786-0 renal
[10] = system: COLO 205 colon

Measured: growth

C=CCn1c(SCC(=O)Nc2ccc(/C(C)=N\O)cc2)nnc1-c1cc(-c2ccccc2)nc2ccccc12
inactive: [1] 38.9% | [2] 65.4% | [3] 69.2% | [4] 67.9% | [5] 52.1% | [6] 99.5% | [7] 41.6% | [8] 43.9% | [9] 45.2% | [10] 64.2%

COc1ccc(NC(=O)C2c3ccccc3C(=O)N(CC(C)C)C2c2cccs2)cc1 (stereo not given)
inactive: [1] 95.2% | [2] 92.7% | [3] 110% | [4] 90.1% | [5] 94.3% | [6] 94.1% | [7] 92.3% | [8] 89.5% | [9] 98.8% | [10] 105%

CCN1CCN(Cc2ccc(NC(=O)c3nc4ccc5[nH]ncc5c4c4c3CCCC4)cc2C(F)(F)F)CC1
active: [3] 2.39% | [4] -29.8% | [5] -73.4% | [7] -76.9% | [8] 6.07% | [9] -88.6% | [10] -76.7%
inactive: [1] 74.6% | [2] 60.3% | [6] 44.9%

O=C1/C(=C\c2cccn2C(=O)c2ccccc2)c2ccccc2N1c1c(Cl)cccc1Cl
inactive: [1] 75.3% | [2] 70.1% | [3] 93.7% | [4] 99.3% | [5] 94.8% | [6] 81.5% | [7] 70.5% | [8] 77.3% | [9] 94% | [10] 98%

COc1ccc2[nH]cc(/C=C3\C(=O)Nc4ccccc43)c2c1
inactive: [1] 42.3% | [2] 62.1% | [3] 37.8% | [4] 28.8% | [5] 26% | [6] 31.3% | [7] 17.5% | [8] 26.5% | [9] 53.8% | [10] 40.6%

C=CCN(CCOC(=O)c1ccc([N+](=O)[O-])cc1)CCOC(=O)c1ccc([N+](=O)[O-])cc1
inactive: [1] 106% | [2] 94.9% | [3] 91.1% | [4] 91.9% | [5] 115% | [6] 87.1% | [7] 95.3% | [8] 102% | [9] 103% | [10] 112%

CCN(CC)CCCC(C)Nc1cnc(C(=O)Nc2cc(C)cc3cccnc23)cn1 (stereo not given)
inactive: [1] 96.3% | [2] 60.4% | [3] 84.2% | [4] 91.2% | [5] 79.5% | [6] 51.4% | [7] 96.8% | [8] 72.8% | [9] 88.2% | [10] 37%

COc1ccc(C2=CC(c3ccc(OC)cc3Br)N3C=CSC3=N2)cc1 (stereo not given)
inactive: [1] 96.9% | [2] 66.6% | [3] 72.8% | [4] 75.6% | [5] 90.6% | [6] 77.4% | [7] 67.9% | [8] 41.8% | [9] 83.7% | [10] 80.3%

COc1cc(/C=C/C(=O)c2ccc(NC(=O)CSc3nnc(-c4ccc(Cl)cc4)n3-c3ccccc3)cc2)cc(OC)c1OC
inactive: [1] 55.9% | [2] 82% | [3] 96.5% | [4] 96.5% | [5] 80% | [6] 97.9% | [7] 63.8% | [8] 69.8% | [9] 79% | [10] 79.8%

CCOCC(O)(c1ccc(Cl)cc1)c1ccc(Cl)cc1
inactive: [1] 95.1% | [2] 113% | [3] 93.9% | [4] 115% | [5] 107% | [6] 107% | [7] 89.4% | [8] 83.2% | [9] 104% | [10] 111%

O=C(C=P(c1ccccc1)(c1ccccc1)c1ccccc1)CCl
active: [1] -23.2% | [2] -70.7% | [5] -11.9% | [6] -51.7% | [7] -77.7% | [9] -75.8% | [10] -53.9%
inactive: [3] 10.3% | [4] 13.9% | [8] 23.1%

COC(=O)c1cc(Cl)cc([N+](=O)[O-])c1O
inactive: [1] 111% | [2] 97.9% | [3] 115% | [4] 104% | [5] 116% | [6] 83.8% | [7] 99.5% | [8] 105% | [9] 108% | [10] 115%

COc1cc(C2=NOC(c3cc(OC)c(OC)c(OC)c3)C2)ccc1OCCCCOc1cc2c(cc1OC)C(=O)N1CCC[C@H]1C=N2 (stereo not given in full)
active: [1] -15.9% | [2] 9.32% | [3] -6.38% | [4] 9.48% | [5] -29.6% | [6] -29.3% | [7] -41.7% | [8] 6.75% | [9] -4.62% | [10] -78%
